Consider 36 compounds from PubChem BioAssay.

Molecules are shown by their SMILES. Unmarked numbers belong to inactive results. The source made the active and inactive calls.

This assay in a line: forskolin-driven CRE-LacZ activity in PC12 – cell-based, CRE-LacZ reporter, forskolin-stimulated, primary screen (AID 1146).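 Note: PC12 cells with 6xCRE LacZ reporter stimulated by forskolin 10 µM; beta-galactosidase reporter signal reflecting CREB driven transcription.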 Conditions: luminescence, 4.5 h, higher = more signal, called active from +8 up or from −8 down.
Consider `CO[C@H]1COC(=O)[C@H](CCSC)NC(=O)CC=C[C@@H](C)[C@H](OC)COC(=O)[C@@H](OCc2ccccc2)C=C[C@@H]1C`, for which the z-score was 0.74.
For `COC(=O)[C@H](C)NC(=O)CCC1CC(OC(=O)NCCc2ccc(F)cc2)CC2(CCCC(COC(=O)NCCc3ccccc3OC)O2)O1` (stereo partly specified) the value was 0.0825; for `CC(C)CN1CCc2nc(-c3ccccc3)c3c(c2C1)CO[C@@H](C)C3`, -1.44.
For `CC(C)[C@@H](OCc1ccccc1)[C@H](C)CON=C1[C@H]2CCn3c(=O)n(-c4ccccc4)c(=O)n3[C@H]2[C@H](O)[C@@H]2O[C@H]12` the value was 1.2; for `CON=C(C)CCN1CCc2nc(-c3ccccc3)c(-c3ccccc3)cc2C1`, -0.55.
Turning to `COc1ccc(OC[C@H]2CN3[C@@H](CC[C@@H](C)[C@@H]3c3ccc(Br)cc3)C(=O)O2)cc1`, the z-score is -0.165.
The figure for `O=C(NN=C1C[C@@H](O)[C@@H](O)[C@@H]2[C@@H]3C(=O)N(c4ccc(F)cc4F)C(=O)[C@@H]3CC[C@H]12)OCc1ccccc1` is 0.139; for `COC(=O)[C@H](C)NC(=O)CCC1CC(OC(=O)NCc2cccc3ccccc23)CC2(CCCC(COC(=O)NCc3ccccc3)O2)O1` (stereo partly specified) it is 0.0493.
With `O=C1C2=CC[C@H]3C(=O)N(C4CCCCC4)C(=O)[C@H]3[C@H]2[C@H](O)[C@@H]2O[C@H]12`, the z-score is 30.1 (active).
With `C#CCCCON=C1C[C@@H](O)[C@@H](O)[C@@H]2[C@@H]3C(=O)N(C[C@@H]4CCCO4)C(=O)[C@@H]3CC[C@H]12`, the z-score was 0.593.
The figure for `O=C1[C@H]2CCn3c(=O)n(-c4ccccc4)c(=O)n3[C@H]2[C@H](O)[C@@H]2O[C@H]12` is 0.0871; for `CC(=O)OC[C@H]1O[C@H](CC=NOCC[C@@H]2C=C[C@H](OC(C)=O)[C@@H](COC(C)=O)O2)C=C[C@@H]1OC(C)=O` it is 1.4.
The figure for `CCCNC(=O)OC[C@H]1O[C@H](CCON=C[C@@H](C)[C@H](OCc2ccccc2)C(C)C)C=C[C@@H]1Oc1ccc(OC)cc1` is -0.0248; for `CC(CCC(=O)OC[C@H]1O[C@H](C#Cc2ccccc2)C=C[C@@H]1Oc1ccc(C)cc1)=NOC(C)CN1CCCCc2nc(C)c(C)cc21` (stereo partly specified) it is 1.1.
For `CCN1C(=O)[C@H]2[C@H]3[C@H](O)[C@H](O)CC(=NNC(=O)OCc4ccccc4)[C@H]3CC[C@H]2C1=O`, the z-score is -0.497.
On to `CO[C@@H](C(C)C)[C@@H](C)C1OC(=O)CC1O` (stereo partly specified), for which the z-score was -0.0208.
As to `CC(C)=NOC(C)CN1CCCc2nc(C)c(C)cc21` (stereo unspecified), the z-score is -0.263.
The figure for `CO[C@@H]1[C@H](O)CO[C@H]1C=Cc1ccccc1` is -0.43; for `COc1ccc(O[C@H]2C=C[C@@H](C#Cc3ccccc3)O[C@@H]2CO)cc1` it is -0.003.
For `CC(CCC(=O)OC[C@H]1O[C@H](C#Cc2ccccc2)C=C[C@@H]1Oc1ccc(C)cc1)=NOC[C@@H](C)[C@H](OCc1ccccc1)C(C)C` the value was 0.778; for `CC(CCN1CCc2nc(-c3ccccc3)c(-c3ccccc3)cc2C1)=NOC(C)CN1CCCc2nc(C)c(C)cc21` (stereo unspecified), -0.0977; for `CCOC(=O)[C@H](CC(C)C)NC(=O)CCC1CC(OC(=O)NCc2ccc3c(c2)OCO3)CC2(CCCC(COC(=O)NCCc3ccc(Cl)cc3)O2)O1` (stereo partly specified), 0.501.
For `CC(=O)OC[C@H]1O[C@@H](ON=C(C)CCC(=O)OC[C@H]2O[C@H](C#Cc3ccccc3)C=C[C@@H]2Oc2ccc(C)cc2)[C@H](OC(C)=O)[C@@H](OC(C)=O)[C@@H]1OC(C)=O` the value was 0.725; for `CC(C)CON=C1C[C@@H](O)[C@@H](O)[C@@H]2[C@@H]3C(=O)N(c4ccc(F)cc4F)C(=O)[C@@H]3CC[C@@H]12`, 0.391; for `CCOC(=O)CCN1C(=O)[C@H]2[C@H]3[C@H](O)[C@H](O)CC(=NO[C@@H]4O[C@H](CO)[C@@H](O)[C@H](O)[C@H]4O)[C@H]3CC[C@H]2C1=O`, 0.497.
Consider `CCOC(=O)[C@H](Cc1ccccc1)NC(=O)CCC1CC(OC(=O)NCc2cccc3ccccc23)CC2(CCCC(COC(=O)NCCc3ccc(Cl)cc3)O2)O1` (stereo partly specified), for which the z-score was 0.0305.
Regarding `CCN1C(=O)[C@H]2[C@H]3[C@H](O)[C@H](O)CC(=NOC[C@@H](O)COCc4ccco4)[C@H]3CC[C@H]2C1=O`, the z-score was -0.541.
As for `C#CCCCON=C1C[C@@H](O)[C@@H](O)[C@@H]2[C@@H]3C(=O)N(C4CCCCC4)C(=O)[C@@H]3CC[C@@H]12`, the z-score was -0.0263.
`COC(=O)[C@H](CCSC)NC(=O)CC=C[C@@H](C)CO`: the z-score was 0.118.
As for `CCc1cc2c(nc1CC)CCN(CCC(C)=NO[C@@H]1O[C@H](COC(C)=O)[C@@H](OC(C)=O)[C@H](OC(C)=O)[C@H]1OC(C)=O)C2`, the z-score was -0.26.
In the case of `CO[C@H]1COC(=O)[C@H](C)COC(=O)[C@H](C)NC(=O)CC=C[C@H]1C`, the z-score is -0.506.
Consider `COC(=O)[C@H](C)NC(=O)CCC1CC(OC(=O)NCc2ccc3c(c2)OCO3)CC2(CCCC(COC(=O)NCCCN3CCCC3=O)O2)O1` (stereo partly specified), for which the z-score was 0.833.
The figure for `COc1ccc(COC(=O)NN=C2C[C@@H](O)[C@@H](O)[C@@H]3[C@@H]4C(=O)N(C[C@@H]5CCCO5)C(=O)[C@@H]4CC[C@@H]23)cc1` is -0.959.
Take `COc1ccc(COC(=O)NN=C2C[C@@H](O)[C@@H](O)[C@@H]3[C@@H]4C(=O)N(C(C)(C)C)C(=O)[C@@H]4CC[C@@H]23)cc1`: the z-score was 0.384.
For `CCOC(=O)[C@H](CC(C)C)NC(=O)CCC1CC(OC(=O)NCc2ccc3c(c2)OCO3)CC2(CCCC(COC(=O)NCc3ccccc3)O2)O1` (stereo partly specified) the value was -0.256; for `CC(C)[C@H](NC(=O)OC(C)(C)C)[C@@H](O)CC(=O)C(C)(C)C`, -0.422.
